Hits are enriched below; roughly 8.3% of the tested compounds scored in any of these assays.
MCF10A rerep = inducers of DNA re-replication in MCF 10A breast cells; MCF 10A DNA re-replication, Hoechst nuclear intensity, 48 h; 350,000 tested, 2.9% active; Potency, µM (highest dose often 46.1 µM), inactives show at the highest dose activity, positive = re-replication, hits mostly activators; AID 624296; note: potency is the fitted concentration of half-maximal effect; % of control where 0% means no effect; nearly all actives have a fitted effect of over 50% in size
VP16 counter = inhibits Gal4-VP16 luciferase reporter, ROR gamma counter-screen. AID 2546. Drosophila S2 Gal4-VP16 UAS-luciferase, luminescence, 20 h. 310,000 tested, 3.5% active. Potency, µM (series often up to 53.6 µM), inactives show at the top dose activity, negative = inhibition, usual class: inhibitors;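 note: Gal4-VP16 expression switched on by copper sulfate through the metallothionein promoter; potency is the fitted concentration of half-maximal effect; % is set by controls: 0 for no effect and ±100 for the full control effect; nearly all actives have a fitted effect of over 50% in size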
RORgamma inh = blocks mouse ROR gamma transcriptional activity; P51450; Drosophila S2 Gal4-RORgamma UAS-luciferase reporter, 20 h; Potency, µM (top dose mostly 53.6 µM), for the others: top-dose activity change, negative = inhibition, usual class: inhibitors; 310,000 tested, 5.4% active; AID 2551; note: potency is the fitted concentration of half-maximal effect; % is set by controls: 0 for no effect and ±100 for the full control effect; nearly all actives have a fitted effect of over 60% in size
Target sequence (P51450 whole entry, looked up, the tested form may be a part): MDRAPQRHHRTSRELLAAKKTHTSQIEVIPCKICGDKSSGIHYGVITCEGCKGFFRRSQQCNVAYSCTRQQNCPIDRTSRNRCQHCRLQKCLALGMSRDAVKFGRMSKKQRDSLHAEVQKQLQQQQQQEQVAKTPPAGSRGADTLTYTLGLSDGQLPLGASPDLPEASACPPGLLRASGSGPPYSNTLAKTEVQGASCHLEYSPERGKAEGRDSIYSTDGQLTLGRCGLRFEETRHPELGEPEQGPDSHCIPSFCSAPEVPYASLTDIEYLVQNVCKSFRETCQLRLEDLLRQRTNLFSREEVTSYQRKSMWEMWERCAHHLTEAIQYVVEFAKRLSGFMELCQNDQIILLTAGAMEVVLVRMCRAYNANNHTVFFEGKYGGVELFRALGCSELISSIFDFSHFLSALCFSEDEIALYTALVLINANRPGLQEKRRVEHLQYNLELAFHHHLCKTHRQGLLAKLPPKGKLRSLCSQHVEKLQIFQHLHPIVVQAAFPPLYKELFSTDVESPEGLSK
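Read-out: Photinus luciferase luminescence; inhibitors lower reporter signal. Insect Schneider cells with Gal4-ROR gamma fusion under metallothionein promoter, UAS reporter; 700 uM final copper sulfate induction, 20 hr, ambient temperature.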
Giardia killer = kills Giardia lamblia; Giardia lamblia trophozoite viability; activity change, % at 7.66 µM, hits read low; 340,000 tested, 0.15% active; AID 540267; in the data active = activity change below about -80%; inconclusive = between about -30% and that limit;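 note: parasites exposed to compound for two days anaerobically before the ATP read; % is set by controls: 0 for no effect and ±100 for the full control effect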
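ATP-content bioluminescence gauges trophozoite survival. Cells (100/well) receive compound and incubate anaerobically for 48 hrs at 37 deg C; detection reagent follows for 15-30 min at room temperature.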
SW480 rerep = DNA re-replication induction in SW480 cells; SW480 DNA re-replication, Hoechst DNA content imaging, 48 h; Potency, µM (top dose mostly 46.1 µM), without a hit: at the top dose re-replication activation, most hits filed as activators; 340,000 tested, 1.8% active; note: potency is the fitted concentration of half-maximal effect; % of control where 0% means no effect; nearly all actives have a fitted effect of over 55% in size
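Treated cells incubate 48 hr (37 C, 5% CO2), are stained 40 min with Hoechst, and nuclear fluorescence is enumerated; a rise in nuclei with high DNA signal marks re-replication.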
BCR signal inh = chronic active BCR signaling inhibition; ABC-DLBCL IkBa-CBG/CBR reporter, luminescence ratio, 4 h; Potency, µM (highest dose often 46.1 µM), for the others: at the highest dose activity change, negative = inhibition, most hits filed as inhibitors; 340,000 tested, 0.05% active; AID 493014; active = well fitted inhibition curve with a large enough effect in the signal ratio, with a control signal flat, not every such curve was filed as active; inconclusive = small, poorly fitted or top-dose-only effect, or effect the other way, or a change in a side signal; the % refers to the signal ratio;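 note: potency is the fitted concentration of half-maximal effect; plate controls were basal doxycycline-induced cells for no effect and cells given 10 µM MG132 for full effect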
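Concentration-response series (up to 46 uM) were applied to TMD8 dual-reporter cells for 4 h at 37C with doxycycline. Green/red ratio, after filter-overlap correction, defined %Activity; red signal alone was normalised to basal cells and zero luminescence.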
* marks the source's active call; other numbers are inactive results; ? = inconclusive; . = no result given; [ ] = remark or other dose. Unless noted, calls come from the whole dose curve; as a rule, active = well fitted curve in the direction sought with a large enough effect; inconclusive = small, poorly fitted or top-dose-only effect, or another doubt; inactive = no such curve, though single readings can be large; an effect the other way counts as inactive or inconclusive.

SMILES | MCF10A rerep | VP16 counter | RORgamma inh | Giardia killer | SW480 rerep | BCR signal inh
COc1ccccc1C(C)Nc1nc(-c2cccnc2)nc2ccccc12 (configuration not stated) | ? | 0% | -4% | 8 | -15% | 6%
CCCn1c(C(C)Nc2nc(-c3cc(Cl)c(N)c(Cl)c3)cs2)nc2cc(Cl)c(N3CCCCC3)cc21 (configuration not stated) | -5% | 1% | 14µM* | -12 | -1% | ?
CC1=CC(=O)C(C(C)C)=CC1=NC(=O)c1ccc(C)cc1 | -1% | -9% | -14% | 2 | 6% | 3%
CSc1cccc(NC(=S)NN(C)C)c1 | -2% | 10µM* | 3.2µM* | 6 | -2% | 1%
CC(C)CN1CN(Cc2ccco2)CNC1=S | 1% | ? | 2.2µM* | 8 | -2% | 3%
O=C(NC1CC(=O)N(c2ccc(F)cc2)C1)C(c1ccccc1)c1ccccc1 (configuration not stated) | . | . | . | . | . | 12%
CCOC(=O)c1cc2ccc3ccccc3c2oc1=O | 7% | -4% | 0% | 0 | ? | 7%
O=C(N/N=C/c1ccccc1O)C1SCCCS1 | 2% | 5µM* | 0.79µM* | 10 | ? | ?
C=CCn1c(SCC(=O)NC2(C#N)CCCCC2)nnc1-c1ccncc1 | ? | . | . | 9 | ? | 11%
Cc1ccc(C(=O)N/C(=C/c2ccc(-c3ccc([N+](=O)[O-])cc3)o2)C(=O)NCCCN(C)C)cc1 | ? | . | . | -11 | 23µM* | .
CS(=O)(=O)N1CCCC(C(=O)N2CCN(c3cccc(Cl)c3)CC2)C1 (configuration not stated) | 1% | -2% | -17% | ? | -10% | -10%
O=Cc1cn(-c2ccccc2)nc1-c1cc2cc(O)ccc2oc1=O | -9% | -1% | 15% | -9 | 27% | -10%
CCOc1ccccc1OCCC(=O)Nc1ccc(F)c(Cl)c1 | ? | ? | ? | 41 | -3% | ?
O=C(CCNC(=O)C1CCN(S(=O)(=O)c2ccccc2)CC1)NCc1ccc(Cl)c(Cl)c1 | -1% | -14% | 43% | 15 | -5% | -4%
O=C(Nc1nc2ccccc2[nH]1)C1CC1 | 18µM* | ? | ? | 5 | 21µM* | 3%
Cc1ccc(/C(N)=N/OC(=O)N2c3ccccc3Sc3ccccc32)cc1 | 14µM* | . | . | 37 | 11% | .
CC(=O)Nc1nc(NCc2ccccc2Cl)n(-c2ccccc2)n1 | -10% | -12% | -18% | -11 | -11% | -4%
Cc1ccc(O)c(C2=NNC(c3ccc(Cl)cc3)C2)c1 (configuration not stated) | 3% | 13µM* | 7.9µM* | 25 | ? | -7%
CCc1ccc(C(=O)CSC2=C(C#N)C(c3ccco3)C(C(C)=O)=C(C)N2)cc1 (configuration not stated) | . | ? | 6.3µM* | 7 | . | 17%
Cc1ccc(-c2nnc(SCCC(=O)N3CCOCC3)o2)cc1 | 7% | -4% | 6.3µM* | -15 | 9% | ?
Cc1ccc(O)c(-c2cc(C(=O)Nc3ccc(S(=O)(=O)Nc4nc(C)cc(C)n4)cc3)[nH]n2)c1 | 2% | -27% | ? | 35 | -4% | ?
COC(=O)/C(=C\c1cc(OC)c(OC)c(OC)c1)c1nc2ccccc2[nH]1 | 21µM* | 16% | -40% | -13 | ? | ?
Cc1cc(C)c(C(N)=O)c(SCC(=O)c2cc(C)n(-c3cc(C)on3)c2C)n1 | 21µM* | . | . | -15 | ? | -1%
CCOC(=O)C1C(C(=O)OC)=C(c2ccc(F)cc2)c2ccc(OC)cc2N1S(=O)(=O)C(F)(F)F (configuration not stated) | . | -3%[40.7 µM] | 29%[40.7 µM] | . | . | .
CCCC(=O)Nc1ccc2nc(SCC(=O)Nc3ccc(N4CCOCC4)c(Cl)c3)sc2c1 | 27% | -10% | 42% | -1 | ? | ?
SMILES | MCF10A rerep | VP16 counter | RORgamma inh | Giardia killer | SW480 rerep | BCR signal inh
CCn1c(CSc2nc3ccccc3s2)nnc1SCC(=O)c1ccc(O)c(O)c1 | 2% | -9% | 14µM* | -5 | 0% | ?
COc1ccc(NS(=O)(=O)c2cc(NC(=O)c3ccc(Cl)cc3)ccc2N2CCOCC2)cc1 | 2.3µM* | . | . | 12 | 1.5µM* | ?
Cc1ccc(Cl)cc1NC(=S)N(Cc1cccnc1)Cc1ccccc1Cl | 17% | 25µM* | ? | 7 | -1% | ?
CCc1ccc2[nH]c(=O)c(CN(Cc3ccco3)Cc3nnnn3Cc3ccco3)cc2c1 | . | . | . | -28 | . | .
COc1ccc(-c2cnnn2-c2ccc(NC(=O)c3ccccc3OC)cc2)cc1 | . | . | . | . | . | 1%
CCC(C(=O)n1cccc1C#N)c1ccccc1C (configuration not stated) | -1% | . | . | -8 | -3% | 1%
COc1cccc2c1C(=O)c1c(O)c3c(c(O)c1C2=O)C[C@](O)(C(=O)CO)C[C@H]3O[C@@H]1C[C@H](N)[C@H](O)[C@H](C)O1 | . | 7.1µM* | 1.1µM* | . | . | .
N#C/C(=C(/O)c1cccs1)c1nc2ccccc2[nH]1 | 18µM* | ? | ? | -27 | 16µM* | ?
CCS(=O)(=O)c1ccc(O)c(NC(=O)Nc2ccccc2OC)c1 | 9% | 2% | 43% | 11 | -5% | -2%
O=C(/C=C/c1ccco1)NC(=S)Nc1ccc(C(=O)O)cc1 | 7% | 6% | -13% | 28 | -5% | ?
Cc1c(Cl)cccc1NC(=O)CSc1nc2ncc(Cl)cc2[nH]1 | 16% | ? | ? | -4 | -8% | ?
S=c1[nH]nc(Cc2cccc3ccccc23)n1-c1ccccc1 | 1% | 7.1µM* | 3.2µM* | 7 | 2% | ?
COc1ccccc1-n1c(N)c(C(=O)NCC2CCCO2)c2nc3ccccc3nc21 (configuration not stated) | ? | 2% | -36% | 5 | 11µM* | ?
CCc1nnc(NC(=O)c2ccc(OC)c(S(=O)(=O)N3CCCC3)c2)s1 | 5% | . | . | 10 | -8% | 7%
Cc1ccc(NC(=O)COC(=O)C2(c3ccc(Cl)cc3)CCCC2)cc1 | 21µM* | ? | ? | -4 | ? | ?
COc1ccc(C(=O)N2CCC[C@@]3(CCN(C(=O)Nc4cccc(F)c4)C3)C2)cc1 | . | -1% | -29% | . | . | .
Cc1cc(C(=O)OCC(=O)Nc2ccccc2C#N)c(C)o1 | 2% | . | . | 1 | -6% | -18%
C/C(=N\Nc1nc(C)cc(-c2ccccc2)n1)c1ccc(F)cc1 | 7% | 7.1µM* | 3.2µM* | -1 | 5% | 13%
O=c1c2ccccc2nc(/C=C/c2ccc([N+](=O)[O-])o2)n1CCCO | 4.5µM* | 7.1µM* | 8.9µM* | -88* | 4.5µM* | ?
Cc1cc(NC(=O)CSc2nncn2N)no1 | 5% | -2% | 10% | 6 | -16% | 0%

Assay outcomes: PubChem BioAssay, National Center for Advancing Translational Sciences (NCATS)
